# Out of some 310,000 compounds screened, about 14,000 (4.5%) showed an effect of 50% or more. The effect is printed as a negative number. This excerpt belongs to a sample that is enriched for strong results.
# Molecular target: human ether-à-go-go-related gene (hERG) potassium channel (human, UniProt Q12809)
# Assay: primary screen, population patch clamp on CHO cells stably expressing hERG; higher = less effect of the substance
# 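Further: peak tail current of the secondary pulse compared with the same well before compound.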
# Sequence of human ether-à-go-go-related gene (hERG) potassium channel (Q12809 whole entry, looked up): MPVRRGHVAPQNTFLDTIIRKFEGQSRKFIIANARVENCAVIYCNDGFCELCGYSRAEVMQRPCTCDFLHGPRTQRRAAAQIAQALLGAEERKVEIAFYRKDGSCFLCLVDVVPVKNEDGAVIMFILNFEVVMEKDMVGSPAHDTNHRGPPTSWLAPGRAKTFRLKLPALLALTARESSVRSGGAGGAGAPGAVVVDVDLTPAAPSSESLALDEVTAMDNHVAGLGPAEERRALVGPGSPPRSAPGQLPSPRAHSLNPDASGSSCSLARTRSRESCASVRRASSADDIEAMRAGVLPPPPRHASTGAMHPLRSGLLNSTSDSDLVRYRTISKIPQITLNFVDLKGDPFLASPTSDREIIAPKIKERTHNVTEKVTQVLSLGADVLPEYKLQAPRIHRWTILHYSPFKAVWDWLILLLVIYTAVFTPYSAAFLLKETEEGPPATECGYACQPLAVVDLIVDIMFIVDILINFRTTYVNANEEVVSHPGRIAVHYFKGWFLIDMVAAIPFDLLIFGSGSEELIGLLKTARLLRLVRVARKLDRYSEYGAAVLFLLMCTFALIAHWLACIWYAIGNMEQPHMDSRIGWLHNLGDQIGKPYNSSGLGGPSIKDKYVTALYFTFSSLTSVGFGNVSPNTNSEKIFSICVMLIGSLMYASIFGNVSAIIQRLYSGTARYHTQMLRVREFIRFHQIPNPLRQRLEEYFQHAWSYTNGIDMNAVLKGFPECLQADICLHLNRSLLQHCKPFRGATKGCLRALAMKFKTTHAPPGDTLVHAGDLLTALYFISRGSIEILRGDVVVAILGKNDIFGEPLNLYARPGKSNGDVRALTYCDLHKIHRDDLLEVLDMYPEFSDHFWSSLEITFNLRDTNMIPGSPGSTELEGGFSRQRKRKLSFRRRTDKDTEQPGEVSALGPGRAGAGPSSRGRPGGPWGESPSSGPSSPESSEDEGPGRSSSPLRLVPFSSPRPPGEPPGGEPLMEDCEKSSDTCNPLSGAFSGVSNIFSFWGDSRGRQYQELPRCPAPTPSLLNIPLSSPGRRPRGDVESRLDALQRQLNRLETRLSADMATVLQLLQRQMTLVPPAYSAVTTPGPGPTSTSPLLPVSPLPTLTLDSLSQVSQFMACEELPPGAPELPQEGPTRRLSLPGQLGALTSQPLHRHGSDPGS
row,SMILES,"hERG current change (%, negative = inhibition) at 10uM [%]"
1,COc1cccc(CN2CC(C(=O)NCc3ccc(C)c(F)c3)CCC2=O)c1 (stereo not shown),-40.8
2,CC1CC2c3cccc(C(=O)O)c3C(=O)N2c2ccc(Cl)cc21 (stereo not shown),5.97
3,COCCCNc1nc2c(-c3cccc(C(F)(F)F)c3)nnn2c2ccccc12,-1.31
4,Cc1ccc(C)c(S(=O)(=O)N2CCN(C(=O)CCNS(=O)(=O)c3ccccc3)CC2)c1,-33.6
5,CCOC(=O)C1(CCOC)CCN(Cc2ccc(C3CCCCO3)s2)CC1 (stereo not shown),-21.4
6,CCC(=O)N/N=C/c1ccc(OS(=O)(=O)c2ccccc2)cc1,-17.5
7,COc1ccc(NC(=O)c2sccc2-n2cccc2)cc1,3.64
8,Cc1cc(C(=O)CN2C(=O)C(=O)N(C)C2=O)c(C)n1-c1cccc(S(=O)(=O)N2CCOCC2)c1,-63.4
9,CCC(C)n1c(-c2cccc(S(=O)(=O)N(CC)CC)c2)n[nH]c1=S (stereo not shown),26.6
10,CCCN1C(=O)/C(=C/c2nc3ccccc3c(=O)[nH]2)c2ccccc21,1.75
11,CCC(c1nnc(SCC(=O)NCCc2ccc(Cl)cc2Cl)o1)N(C)C (stereo not shown),-19.9
12,COc1ccc(-c2cc(-c3ccccc3)nc3ncnn23)cc1,-56.4
13,O=C(CN1C(=O)COc2ccccc21)NCCN1CCOCC1,11.3
14,CCc1nnc(NC(=O)CN2CCN(C(=O)c3ccccc3)CC2)s1,14.7
15,CCOc1ccc(CCNc2nc3c(c(=O)n(C)c(=O)n3C)n2CC)cc1OCC,3.1
16,O=C1CSC(c2ccc(Cl)cc2)N1C1CCCCC1 (stereo not shown),-14.4
17,COc1ccc(C(CCNCc2ccc(N(C)C)cc2)C(C)C)cc1 (stereo not shown),-40.5
18,CCOC(=O)C1(CCOc2ccccc2)CCN(Cc2ccc(O)cc2)CC1,-85.1
19,Cc1ccccc1OCC(O)Cn1c2ccccc2c2ccccc21 (stereo not shown),2.67
20,O=C(NC1CCN(Cc2ccccc2)CC1)c1cccc(S(=O)(=O)Nc2ccc(F)cc2)c1,-63.8
21,COc1ccc(CNS(=O)(=O)c2c(C)[nH]c(C)c2C(=O)N2CCCC2)cc1,17.6
22,CC(C)(C)c1cc(NC(=O)CSc2nnc(NCc3ccccc3)s2)n(-c2ccccc2)n1,-50.1

row,SMILES,"hERG current change (%, negative = inhibition) at 10uM [%]"
1,O=C(Nc1ccc2ccccc2c1)NC1CCS(=O)(=O)C1 (stereo not shown),6.88
2,Cc1c[n+]([O-])n(-c2ccc(C(=O)O)cc2)n1,0.473
3,CCOC(=O)C1CCN(c2c(NCc3ccc(C(=O)NCCOC)cc3)c(=O)c2=O)CC1,-7.38
4,CCOC(=O)c1ccc(NC(=S)N(CCN(C)C)Cc2cccs2)cc1,-9.16
5,Cc1cccc(-c2nnc(SCC(=O)Nc3nc4c(s3)CCCC4)n2C)c1,-37.3
6,CC1CCCN(c2nc(NCc3ccco3)nc(N)c2[N+](=O)[O-])C1 (stereo not shown),-54.3
7,COc1ccc(OC)c(S(=O)(=O)Nc2cccc(-c3ccc4nncn4n3)c2)c1,18.7
8,O=c1c2cc(NC(=S)NCCCN3CCC(Cc4ccccc4)CC3)ccc2nc2n1CCCCC2,-82.1
9,CCOC(=O)c1ccc(NC(=S)NNC(=O)C2(C)CC2(Cl)Cl)cc1 (stereo not shown),28.4
10,CC(C(=O)Nc1ccccc1-c1ccccc1)N1CCOCC1 (stereo not shown),-2
11,O=C(C[n+]1ccccc1)Nc1c(Cl)cc(Cl)cc1Cl.[Cl-],13.1
12,Nc1nonc1C(=O)OCC(=O)c1ccc(Cl)cc1,4.6
13,O=C(Nc1ccc(-c2noc(-c3cccs3)n2)cc1)c1cccnc1,-3.79
14,CC1CN(CCOCCOc2ccccc2-c2ccccc2)CC(C)O1.O=C(O)C(=O)O (stereo not shown),-13.5
15,CCOC(=O)c1cnc(-n2nc(C)cc2C)nc1NCCO,10.5
16,Cn1c(SCc2nc(-c3ccccc3)no2)nnc1-c1ccco1,-18.4
17,N[C@@H](Cc1ccc(O)c(I)c1)C(=O)O,17.6
18,Nc1c(-c2ccccc2)cnn1-c1cccc(Cl)c1,-12.3
19,Cc1ccccc1-c1noc(-c2ccc(Cl)cc2)n1,25.1
20,COC(=O)c1ccc(CO/N=C2\CCCc3nonc32)cc1,-35.1
21,O=C(O)c1ccc(-c2nnn(Cc3ccccc3F)n2)cc1,58.7
22,Cc1ccc(NC(=O)c2ccc(NCCN)c([N+](=O)[O-])c2)cc1Cl,-14.3

row,SMILES,"hERG current change (%, negative = inhibition) at 10uM [%]"
1,O=C(O)C(=O)O.c1ccc(-c2ccccc2OCCCN2CCCC2)cc1,-65
2,O=C(c1ccc(-n2cccc2)cc1)N1CCN(Cc2ccccc2)CC1,-81.1
3,Cc1ccc(C)c(OCc2cc(C(=O)N3C[C@@H](C)O[C@@H](C)C3)no2)c1,4.95
4,CC(C)NC(=O)C(=O)Nc1cc2c3c(c1)CCC(=O)N3CCC2,11.4
5,Cc1ccc2[nH]c3c(c2c1)CN(C(=O)CN1CCCCC1)CC3,-31.8
6,CC(C)CN(C(=O)CCC(=O)OCC(=O)N(C)c1ccccc1)c1c(N)n(CC(C)C)c(=O)[nH]c1=O,10.7
7,N#Cc1c(SCC(=O)N2CCCCC2)nsc1SCC(=O)N1CCCCC1,16.5
8,Cc1ccc(S(=O)(=O)N2CCN(C(=O)c3cccc(-n4cccc4)c3)CC2)cc1,-51.3
9,C=CCN(c1ccccc1)S(=O)(=O)c1ccc2c(c1)NC(=O)C(C)C(=O)N2 (stereo not shown),-4.47
10,COc1ccc(OCC(O)Cn2c(N3CCCCC3)nc3c2c(=O)[nH]c(=O)n3C)cc1 (stereo not shown),-5.73
11,COC(=O)c1ccccc1NC(=S)N(Cc1ccc2c(c1)OCO2)Cc1cc2cc(OC)ccc2[nH]c1=O,8.29
12,CNC(=S)N/N=C(\C)c1ccc2c(c1)OCCO2,9.21
13,Fc1ccccc1CN1CCN(c2ncccn2)CC1,5.66
14,O=C(NNS(=O)(=O)c1ccc([N+](=O)[O-])cc1)C(=O)Nc1cccc(C(=O)O)c1,11.9
15,CC(=O)N1N=C(c2cccc(NS(C)(=O)=O)c2)CC1c1ccc2c(c1)OCO2 (stereo not shown),-59.2
16,Cc1ccc2oc(C(=O)N(Cc3ccncc3)CC3CCCO3)c(C)c2c1 (stereo not shown),-34.9
17,Cc1cccc(NC(=O)C2CCN(c3ncnc4c3nc3n4CCCCC3)CC2)n1,-29.5
18,Cc1nn(Cc2n[nH]c(=S)n2Cc2ccccc2)c(C)c1Cl,14
19,COc1ccc(NC(=O)/C(C#N)=C\c2ccc(Br)o2)cc1,4.52
20,CCCNC(=O)c1nn2c(C(F)(F)F)cc(-c3ccccc3)nc2c1Cl,-4.1
21,O=C(Nc1ccccc1)/C(=C\c1cccs1)NC(=O)c1ccccc1,9.9
22,CCCCCCC1CC(CCC(=O)Nc2ccc([N+](=O)[O-])cc2)C(=O)O1 (stereo not shown),3.95

row,SMILES,"hERG current change (%, negative = inhibition) at 10uM [%]"
1,O=[N+]([O-])c1ccc(NCCCNS(=O)(=O)c2ccccc2)cc1,-64.7
2,CCOC(=O)c1c(NCC(C)C)c2ccccc2[nH]c1=O,-1.01
3,O=C(c1cccn2c(=O)c3cc4ccccc4cc3nc12)N1CCN(c2ccccc2)CC1,-7.73
4,CCN(CC)C(CNC(=O)CSc1nnnn1-c1ccc(C)c(C)c1)c1ccco1 (stereo not shown),-54.5
5,COc1ccc(C(=O)N2CCN(c3ccc(F)cc3)CC2)cc1S(=O)(=O)NC1CC1,-59.2
6,Oc1ccc(CCc2n[nH]c(=S)n2-c2ccc(F)cc2)cc1,-22.2
7,Cn1c(=O)c2c(nc(SCCN3CCCCC3)n2C)n(C)c1=O,3.49
8,O=C(C(NS(=O)(=O)c1cccc2nsnc12)c1ccccc1)N1CCN(c2ccccn2)CC1 (stereo not shown),-64.8
9,COc1cc(S(=O)(=O)NC2CCCC2)ccc1F,1.19
10,O=C(NCc1ccccc1)/C(=C\c1ccccc1)NC(=O)c1ccco1,-21.7
11,COCCn1c(C(=O)N2CCCC2)cc2c1C[C@H]1CN(C(=O)c3ccccc3)[C@@](Cc3ccc(F)cc3)(C(=O)OC)[C@@H]21,-39.3
12,O=C(c1ccc([N+](=O)[O-])o1)N1CCN(c2nc3ccc(F)cc3s2)CC1,-23.7
13,COc1ccc(/C=C/C(=O)NC(=S)Nc2ccc(N3CCN(C(C)=O)CC3)cc2)cc1,12.2
14,Cc1[nH]n(-c2ccccc2)c(=O)c1C=NCC1CCCO1 (stereo not shown),13.8
15,COc1ccc(-c2csc(N(CCCN(C)C)C(=O)c3ccc(C)cc3)n2)cc1.Cl,-68.2
16,CCN(CC)C(=O)c1c2c(nc3ccccc13)-c1ccccc1CC2,-12.6
17,CC1CCCCC1NC(=O)c1cn(C)c2ccc(S(=O)(=O)N3CCCC3)cc2c1=O (stereo not shown),-0.37
18,CCNC(=S)N1CCN(CCN=CC2=C(O)CC(c3ccco3)CC2=O)CC1 (stereo not shown),0.166
19,OCC1(CCCc2ccccc2)CCN(Cc2ccc(F)cc2)CC1,-72.9
20,Cn1c(=O)n(CCCOc2ccc(Cl)cc2)c2ccccc21,-13.7
21,O=c1[nH]c(=S)n(C2CC2)c(O)c1C=NCC1CCCO1 (stereo not shown),-6.97
22,N#C/C(=C/c1ccc(-c2ccccc2[N+](=O)[O-])o1)C(=O)NCCN1CCCCC1,-69.1
